According to PubChem BioAssay (NCATS):
Inconclusive results are not listed. Calls of active or inactive are those of the source. Calls follow the shape of the dose curve; as a rule, active = well fitted curve in the direction sought with a large enough effect; inconclusive = small, poorly fitted or top-dose-only effect, or another doubt; inactive = no such curve, though single readings can be large; an effect the other way counts as inactive or inconclusive.

How the values were obtained:
[1] = target: Cellular tumor antigen p53 (Homo sapiens) (UniProt P04637); assay: Primary qHTS for small molecule compounds that upregulate eGFP-tagged delta133p53alpha (in N-terminal) cells. (AID 2060322); conditions: NCI-H358 eGFP-delta133p53alpha fluorescence, 24 h; activation: hits give high values;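 also: cells pre-induced with doxycycline then dosed without doxycycline; series mostly up to about 56 µM; 0% = DMSO vehicle and 100% = reference activator; nearly all actives have a fitted effect of over 75% in size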
Procedure, shortened: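 NCI-H358 cells pre-induced 24 h with 10 ng/ml doxycycline for eGFP-delta133p53alpha, plated dox-free and exposed 24 h at 37C to titrated compounds. Fixed, Hoechst-stained; gated GFP peak intensity by laser scanning cytometry, normalized to DMSO (0%) and 57.5 uM 5-azacytidine (100%).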

[2] = target: Aldehyde dehydrogenase, mitochondrial (Homo sapiens) (UniProt P05091); assay: qHTS for Inhibitors of the Aldehyde Dehydrogenase Family (ALDH2) Primary screen (AID 2061308);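 also: plate controls were vehicle for no effect and reference inhibitor for full effect; nearly all actives have a fitted effect of over 55% in size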
[3] = target: Retinaldehyde dehydrogenase 3 (Homo sapiens) (UniProt P47895); assay: qHTS for Inhibitors of the Aldehyde Dehydrogenase Family (ALDH1A3) Primary screen (AID 2061315);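 also: plate controls were DMSO vehicle for no effect and reference inhibitor for full effect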

Cellular tumor antigen p53 (Homo sapiens), sequence (P04637 whole entry, looked up): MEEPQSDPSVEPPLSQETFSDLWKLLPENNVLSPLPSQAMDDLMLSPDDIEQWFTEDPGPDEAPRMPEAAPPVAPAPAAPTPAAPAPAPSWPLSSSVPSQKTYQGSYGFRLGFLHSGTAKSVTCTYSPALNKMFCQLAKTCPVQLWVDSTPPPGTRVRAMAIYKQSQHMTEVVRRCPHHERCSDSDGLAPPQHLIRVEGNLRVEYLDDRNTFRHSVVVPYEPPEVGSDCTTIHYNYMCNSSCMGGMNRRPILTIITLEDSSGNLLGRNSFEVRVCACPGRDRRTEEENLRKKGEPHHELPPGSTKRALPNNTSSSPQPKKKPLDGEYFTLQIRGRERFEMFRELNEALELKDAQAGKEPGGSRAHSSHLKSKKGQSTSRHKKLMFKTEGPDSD

C=C1CCC2C(C)(C)C(O)CCC2(C)C1CCC(C)CCO (stereo not drawn)
inactive: activation [1] 6.25% | Potency [2] | Potency [3]

CC1CCC(=O)CC(SCC(O)C(=O)O)CCC(=O)O1 (stereo not drawn)
inactive: activation [1] -26% | Potency [2] | Potency [3]

COC(=O)C(CC1(O)c2ccccc2N2C(=O)C(CC(C)C)NC21)n1cnc2ccccc2c1=O (stereo not drawn)
inactive: activation [1] -1.53% | Potency [2] | Potency [3]

COc1c2c(c(C)c3c1C(=O)OC3)OC1(C)CC(O)C34OC(OC)(CC(OC(C)=O)C3(C)C1C2)OC4(C)C (stereo not drawn)
inactive: activation [1] -5.36% | Potency [2] | Potency [3]

CCCC1=CC2=C(CO1)C(=O)C(C)(O)C(OC(=O)c1c(C)cc(OC)cc1O)C2 (stereo not drawn)
inactive: activation [1] -1.53% | Potency [2] | Potency [3]

C[C@@H]1CN(Cc2ccccc2)C[C@H]1c1nc2c(cnn2C2CCOCC2)c(=O)[nH]1
inactive: activation [1] 18.8% | Potency [2] | Potency [3]

NS(=O)(=O)Nc1ncnc(OCCOc2ncc(Br)cn2)c1-c1ccc(Br)cc1
inactive: activation [1] 18.1% | Potency [2] | Potency [3]

CC1=C2C(=O)C=C(CO)C2C2OC(=O)C(CS(=O)(=O)O)C2C(OC(=O)Cc2ccc(O)cc2)C1 (stereo not drawn)
inactive: activation [1] -22.1% | Potency [2] | Potency [3]

CC(=O)OC/C(=C/C(=O)O)CC[C@@H]1C(C)=CC(=O)[C@@H]2C(C)(C)CCC[C@@]12C
inactive: activation [1] -23.7% | Potency [2] | Potency [3]

C=C1CCC2C(C)(C)CCCC2(C)C1CC/C(C)=C\CO (stereo not drawn)
inactive: activation [1] -12.5% | Potency [2] | Potency [3]

CC1=C(C(=O)OCc2ccccc2)C(c2ccc(-c3ccccc3)cc2)NC(=O)N1CCCCCC(=O)O (stereo not drawn)
inactive: activation [1] 12.3% | Potency [2] | Potency [3]
